Cruzain inh noDet = inhibitors of Trypanosoma cruzi cruzain without detergent; P25779; purified cruzain, Z-FR-AMC fluorescence, no detergent; Potency, µM, inactives show max response, negative = inhibition, hits mostly inhibitors; actives 2.3% (n = 200,000);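 further: plate controls were enzyme without inhibitor for no effect and buffer without enzyme for full effect; nearly all actives have a fitted effect of over 40% in size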
Target sequence (P25779 123-467 limits assumed): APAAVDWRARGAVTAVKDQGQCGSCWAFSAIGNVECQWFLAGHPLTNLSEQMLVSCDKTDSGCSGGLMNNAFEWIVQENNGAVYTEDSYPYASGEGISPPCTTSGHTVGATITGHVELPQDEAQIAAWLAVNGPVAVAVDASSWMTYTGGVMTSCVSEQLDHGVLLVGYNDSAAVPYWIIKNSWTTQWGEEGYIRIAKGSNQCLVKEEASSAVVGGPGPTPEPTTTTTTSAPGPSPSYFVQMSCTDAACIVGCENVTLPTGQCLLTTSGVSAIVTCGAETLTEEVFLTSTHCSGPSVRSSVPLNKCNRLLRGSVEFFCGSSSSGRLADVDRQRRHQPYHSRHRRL
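Detergent-free condition (0.00005% Triton X-100) in acetate buffer pH 5.5 with DTT. 1.5 nM enzyme and compound were pre-mixed 15 min, then 2 uM Z-FR-AMC substrate added; reaction progress from fluorescence change between first and third reads (60 s).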
Cruzain Triton = blocks cruzain activity in presence of Triton detergent | AID 1478 | purified cruzain, Z-FR-AMC fluorescence, 0.01% Triton | actives 0.43% (n = 200,000) | Potency, µM, without a hit: max response, negative = inhibition, most hits filed as inhibitors;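 further: plate controls were neutral wells for no effect and buffer without enzyme for full effect; nearly all actives have a fitted effect of over 40% in size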
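15 min RT preincubation of 1.5 nM cruzain with compound, then 2 uM Z-FR-AMC added; kinetic AMC fluorescence, 60 s delta. Triton X-100 0.01%, pH 5.5.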
Numbers without * were called inactive; ? = inconclusive. Shown are actives, neighbours in structure and some others; about 2.5% of the full set was active somewhere. The call rests on the fitted dose curve; in most records, active means well fitted curve in the direction sought with a large enough effect; inconclusive means small, poorly fitted or top-dose-only effect, or another doubt; inactive means no such curve, though single readings can be large; an effect the other way counts as inactive or inconclusive. Potency means the concentration at half of the fitted maximal effect.

SMILES | Cruzain inh noDet | Cruzain Triton
Cc1cccc(OCCCSc2nc(-c3ccc(C(C)(C)C)cc3)nc3cc(=O)[nH]n23)c1C | 10µM* | -11%
Cc1cc(NC(=O)Nc2ccc(N(C)C)cc2)c2cc(F)cc(F)c2n1 | ? | -2%
N=C(N)c1ccc(/C=C\c2ccc(C(=N)N)cc2)cc1 | 3.2µM* | -25%
O=C(N/N=C/c1cn(-c2cccs2)nc1-c1ccccc1)c1ccccc1Br | ? | -4%
CC(C)Sc1cc(N2CCOCC2)nc(-c2ccccc2)n1 | -8% | -5%
COc1ccc(CNc2ccnc(-c3ccccc3Cl)n2)c(OC)c1 | -6% | -2%
COc1cc2c(cc1OC)-c1cc(N3CCCc4ccccc43)nc(=O)n1CC2 | 20% | -10%
CC(=O)Nc1c(C)nn(-c2ccccc2)c1N1CCC(C(=O)NCc2cccc(Cl)c2)CC1 | ? | -14%
COc1ccc(/C=c2/sc3nc(-c4ccccc4)c(-c4ccccc4)n3c2=O)cc1 | 6.3µM* | -5%
COc1ccc(-c2cccc(NS(=O)(=O)c3cccs3)c2)nn1 | -8% | -2%
O=C(Nc1nc(-c2ccccc2)cs1)C1CCCN(S(=O)(=O)c2cccc([N+](=O)[O-])c2)C1 (stereo not drawn) | 7.9µM* | -4%
COc1ccc(F)cc1S(=O)(=O)NCCc1csc2nc(-c3cccc(C)c3)nn12 | ? | -9%
COc1ccc(/C=N/Nc2nc(-c3cccc(S(=O)(=O)N4CCCC4)c3)cs2)cc1OC | -29% | -16%
O=[N+]([O-])c1cc(-n2cnnn2)ccc1N1CCC(Cc2ccccc2)CC1 | 25µM* | -5%
Cc1nc(N/N=C/c2ccccc2)nc(N(C)c2ccccc2)c1[N+](=O)[O-] | 16µM* | -1%
O=C(Nc1cccc(-c2nc3ncccc3o2)c1)c1ccc(-c2cccc(Cl)c2Cl)o1 | -21% | -24%
COC(=O)c1ccc(C(NC(=O)OCc2ccccc2)/C(F)=C/[C@@H](C)C(=O)NCc2cc(F)cc(F)c2)cc1 (stereo partly drawn) | -3% | -1%
O=C(CCn1cccn1)NCc1ccc(Cl)cc1 | -12% | -2%
CCOc1ccc2cc(-c3nnc(Nc4ccccc4F)s3)c(=O)oc2c1 | 8% | 1%
O=C(Oc1ccc2c(-c3ccccc3)cc(=O)oc2c1)c1cccs1 | 6.3µM* | -6%
CC(C)(C)C(=O)Nc1ccc(Oc2ccc3c(c2)C(=O)N(c2ccc(O)cc2)C3=O)cc1 | -11% | 0%
Cc1sc(NC(=O)Cc2ccc3c(c2)OCO3)nc1-c1ccc2c(c1)CCN2C(=O)c1cccc(F)c1 | 7.9µM* | -1%
O=C(COC(=O)CCC1CCCC1)Nc1ccc(Cl)cn1 | -9% | 4%
CC(=O)N1CC2(CC2)CC1c1ccccc1 (stereo not drawn) | -9% | 6%
CNc1nnc(-c2cc3cc(Cl)ccc3oc2=O)s1 | 2% | -4%
SMILES | Cruzain inh noDet | Cruzain Triton
Cc1nnc(SCC(=O)N2CC(=O)Nc3ccccc32)n1-c1ccccc1 | -4% | 2%
CCOC(=O)c1sc(NC(=O)CSc2nc3ccccc3s2)c(C(=O)OCC)c1C | 20µM* | -5%
CCc1ccc2nc(N3CCN(C(=O)c4ccco4)CC3)sc2c1 | 11% | -5%
COc1ccc(N=C2NN=C(c3ccc4c(c3)OCCO4)CS2)cc1 | 25µM* | -3%
Cc1oc(C)c2c(=O)cc(-c3ccc4c(c3)OCO4)cc(OC(=O)c3cccc(Br)c3)c12 | 25µM* | -3%
CC(/C=C/c1ccccc1)=N\Nc1nc(-c2ccccc2)cs1 | 25µM* | 0%
C1=C(c2ccccc2)Nc2nnnn2C1c1cccs1 (stereo not drawn) | -7% | 4%
Cc1cc([N+](=O)[O-])cc(C)c1OCC(=O)N/N=C/c1ccc(OC(=O)c2ccccc2)cc1 | 13µM* | -4%
COc1ccccc1Nc1nc(-c2sc(NC(=O)c3ccco3)nc2C)cs1 | ? | -6%
Nc1nc(-c2cccc([N+](=O)[O-])c2)cc(-c2cc(-c3cccc([N+](=O)[O-])c3)nc(N)n2)n1 | 2% | -2%
COc1ccc(CNC(=O)/C(C#N)=C2\N=C(NC(=O)c3cccs3)c3ccccc32)cc1 | 25µM* | -5%
CC(=O)N1CCCC1c1nc2ccccc2n1Cc1cccc(C)c1 (stereo not drawn) | 0% | -3%
O=C(Nc1cccc(C(F)(F)F)c1)c1cc(S(=O)(=O)N2CCCCC2)ccc1N1CCOCC1 | ? | -12%
Cc1ccc(C)c(CN2C(=O)c3ccccc3S(=O)c3ccc(C(=O)NCc4ccco4)cc32)c1 (stereo not drawn) | -20% | -3%
O=C(COC(=O)CNS(=O)(=O)/C=C/c1ccccc1)NC1CCS(=O)(=O)C1 (stereo not drawn) | -22% | -27%
COc1ccc(-c2cn3c(n2)sc2cc(C(=O)NCCc4ccc(OC)cc4OC)ccc23)cc1 | -8% | -1%
Cc1ccc2nc(/C(C#N)=C\c3cc(C)n(-c4cccc([N+](=O)[O-])c4)c3C)[nH]c2c1 | 25µM* | 4%
CC(C)(C)C(=O)NCCc1nc2ccccc2n1CCCCOc1ccc(Cl)cc1 | ? | -12%
COc1ccccc1NC(=O)CCC(=O)c1ccc(-c2ccccc2)cc1 | -3% | -7%
COc1ccc(OC)c(NC(=S)N(CCc2c(C)[nH]c3ccc(C)cc23)Cc2cccs2)c1 | 25µM* | -2%

Screening results as filed in PubChem BioAssay.
